# Data reported in the supplement of paper PMC8728848.
# The full list was thinned out, with the strongest signals kept by preference.
# B1: Epa22 (Candida glabrata) (protein)
# chain: MGSSHHHHHHSSGLVPRGSHMKRALSSQNPFGYPIGCSPQSTNVIPGLTMELYSYPIVSGTPPNCYDASYVDPEYPRTGYLKRKMIGKSTGVTGSLNYKFSVEKACMVKYGNLPAGYNYNEPLTVSNFTMLLYGYFKPQTSGIHTFFVNADDLLYINFGAGNAFDCCKREDSKFKLGEYVAYDIWHVDSSKNKVSLNLEKDVYYPIRMFFNNIGKDSSLDLSFSVNGAVEHITDFSGYLYSVPDQPDACPAPIGYDTTCK
# Legend:
# Assay in all cases: glycan array binding signal (z-score within array); higher = stronger binding
# Settings in all cases: glycan notation: IUPAC condensed, linker removed
# [1] = molecular target: Fuc(a1-2)Gal(b1-4)GlcNAc(b1-3)Gal(b1-4)GlcNAc(b1-2)Man(a1-3)[Fuc(a1-2)Gal(b1-4)GlcNAc(b1-3)Gal(b1-4)GlcNAc(b1-2)Man(a1-6)]Man(b1-4)GlcNAc(b1-4)GlcNAc
# How it was run: (§1)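 Glycan array data were curated from 3228 arrays in the Consortium for Functional Glycomics database and kept only where the protein sequence was available. Glycan names were converted to IUPAC-condensed notation, and columns mapping to the same glycan were averaged. The binding signal is a within-array Z-score, averaged across arrays of the same protein sequence at different concentrations or buffers and across linkers. Negative Z-scores can be read as non-binding.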
# [2] = molecular target: Fuc(a1-2)Gal6S(b1-3)GlcNAc6S
# How it was run: as §1
# [3] = molecular target: Fuc(a1-2)[Gal(a1-3)]Gal(b1-4)[Fuc(a1-3)]GlcNAc(b1-3)GalNAc
# How it was run: as §1
# [4] = molecular target: Fuc(a1-2)[Gal(a1-4)]Gal(b1-4)GlcNAc
# How it was run: as §1
# [5] = molecular target: Fuc(a1-2)[GalNAc(a1-3)]Gal(b1-4)GlcNAc(b1-3)Gal(b1-4)GlcNAc(b1-3)Gal(b1-4)GlcNAc
# How it was run: as §1
# [6] = molecular target: Gal(a1-3)Gal(b1-3)GlcNAc(b1-6)GalNAc
# How it was run: as §1
# Gal(a1-3)Gal(b1-4)GlcNAc = molecular target: Gal(a1-3)Gal(b1-4)GlcNAc
# How it was run: as §1
# [7] = molecular target: Gal(a1-3)Gal(b1-4)GlcNAc(b1-2)Man
# How it was run: as §1
# Gal(a1-4)GlcNAc = molecular target: Gal(a1-4)GlcNAc
# How it was run: as §1
# Gal(a1-6)Glc = molecular target: Gal(a1-6)Glc
# How it was run: as §1
# Gal(b1-3)Gal = molecular target: Gal(b1-3)Gal
# How it was run: as §1
# [8] = molecular target: Gal(b1-3)GalNAc(a1-3)[Fuc(a1-2)]Gal(b1-4)GlcNAc
# How it was run: as §1
# [9] = molecular target: Gal(b1-3)GalNAc(b1-4)Gal(b1-4)Glc
# How it was run: as §1
# [10] = molecular target: Gal(b1-3)GlcNAc(a1-6)Gal(b1-4)GlcNAc
# How it was run: as §1
# [11] = molecular target: Gal(b1-3)GlcNAc(b1-3)Gal(b1-4)GlcNAc
# How it was run: as §1
# [12] = molecular target: Gal(b1-3)GlcNAc(b1-3)Gal(b1-4)GlcNAc(b1-6)[Gal(b1-3)GlcNAc(b1-3)]Gal(b1-4)Glc
# How it was run: as §1
# [13] = molecular target: Gal(b1-4)GlcNAc(b1-2)[Gal(b1-4)GlcNAc(b1-6)]Man(a1-6)[GlcNAc(b1-4)][Gal(b1-4)GlcNAc(b1-2)Man(a1-3)]Man(b1-4)GlcNAc(b1-4)GlcNAc
# How it was run: as §1
# [14] = molecular target: Gal(b1-4)GlcNAc(b1-3)Gal(b1-4)GlcNAc(b1-2)Man(a1-3)[Gal(b1-4)GlcNAc(b1-3)Gal(b1-4)GlcNAc(b1-2)Man(a1-6)]Man(b1-4)GlcNAc(b1-4)GlcNAc
# How it was run: as §1
# [15] = molecular target: Gal(b1-4)GlcNAc(b1-3)Gal(b1-4)GlcNAc(b1-3)Gal(b1-4)GlcNAc(b1-3)Gal(b1-4)GlcNAc(b1-3)Gal(b1-4)GlcNAc(b1-2)Man(a1-3)[Gal(b1-4)GlcNAc(b1-3)Gal(b1-4)GlcNAc(b1-3)Gal(b1-4)GlcNAc(b1-3)Gal(b1-4)GlcNAc(b1-3)Gal(b1-4)GlcNAc(b1-2)Man(a1-6)]Man(b1-4)GlcNAc(b1-4)[Fuc(a1-6)]GlcNAc
# How it was run: as §1
# [16] = molecular target: Gal(b1-4)GlcNAc(b1-3)GalNAc
# How it was run: as §1
# [17] = molecular target: Gal(b1-4)GlcNAc(b1-3)[GlcNAc(b1-6)]Gal(b1-4)GlcNAc
# How it was run: as §1
# Gal4S(b1-4)GlcNAc = molecular target: Gal4S(b1-4)GlcNAc
# How it was run: as §1
# Gal6S(b1-3)GlcNAc6S = molecular target: Gal6S(b1-3)GlcNAc6S
# How it was run: as §1
# Gal6S(b1-4)Glc6S = molecular target: Gal6S(b1-4)Glc6S
# How it was run: as §1
# Gal6S(b1-4)GlcNAc6S = molecular target: Gal6S(b1-4)GlcNAc6S
# How it was run: as §1
# [18] = molecular target: GalNAc(b1-3)Gal(a1-4)Gal(b1-4)GlcNAc(b1-3)Gal(b1-4)Glc
# How it was run: as §1
# GalNAc(b1-3)GalNAc = molecular target: GalNAc(b1-3)GalNAc
# How it was run: as §1
# [19] = molecular target: GalNAc(b1-4)GlcNAc(b1-2)Man
# How it was run: as §1
# GlcA(b1-6)Gal = molecular target: GlcA(b1-6)Gal
# How it was run: as §1
# [20] = molecular target: GlcNAc(a1-4)Gal(b1-4)GlcNAc(b1-3)Gal(b1-4)GlcNAc
# How it was run: as §1
# [21] = molecular target: GlcNAc(b1-2)Man(a1-3)[GlcNAc(b1-4)][GlcNAc(b1-2)Man(a1-6)]Man(b1-4)GlcNAc(b1-4)[Fuc(a1-6)]GlcNAc
# How it was run: as §1
# [22] = molecular target: GlcNAc(b1-2)[GlcNAc(b1-4)]Man(a1-3)[GlcNAc(b1-2)Man(a1-6)]Man(b1-4)GlcNAc(b1-4)GlcNAc
# How it was run: as §1
# [23] = molecular target: GlcNAc(b1-3)Gal(b1-4)GlcNAc
# How it was run: as §1
# [24] = molecular target: GlcNAc(b1-3)Gal(b1-4)GlcNAc(b1-2)Man(a1-3)[GlcNAc(b1-3)Gal(b1-4)GlcNAc(b1-2)Man(a1-6)]Man(b1-4)GlcNAc(b1-4)GlcNAc
# How it was run: as §1
# [25] = molecular target: GlcNAc(b1-3)Gal(b1-4)GlcNAc(b1-3)Gal(b1-4)GlcNAc(b1-3)Gal(b1-4)GlcNAc(b1-2)[GlcNAc(b1-3)Gal(b1-4)GlcNAc(b1-3)Gal(b1-4)GlcNAc(b1-3)Gal(b1-4)GlcNAc(b1-6)]Man(a1-6)[GlcNAc(b1-3)Gal(b1-4)GlcNAc(b1-3)Gal(b1-4)GlcNAc(b1-3)Gal(b1-4)GlcNAc(b1-2)Man(a1-3)]Man(b1-4)GlcNAc(b1-4)[Fuc(a1-6)]GlcNAc
# How it was run: as §1
# [26] = molecular target: GlcNAc(b1-3)[GlcNAc(b1-4)][GlcNAc(b1-6)]GlcNAc
# How it was run: as §1
# Man(a1-6)Man = molecular target: Man(a1-6)Man
# How it was run: as §1
# [27] = molecular target: Neu5Ac(a2-3)Gal(b1-3)[Fuc(a1-4)]GlcNAc(b1-3)Gal(b1-4)[Fuc(a1-3)]GlcNAc
# How it was run: as §1
# [28] = molecular target: Neu5Ac(a2-3)Gal(b1-4)GlcNAc(b1-2)Man(a1-3)[Neu5Ac(a2-3)Gal(b1-4)GlcNAc(b1-2)Man(a1-6)]Man(b1-4)GlcNAc(b1-4)GlcNAc
# How it was run: as §1
# [29] = molecular target: Neu5Ac(a2-3)Gal(b1-4)GlcNAc(b1-3)Gal(b1-4)GlcNAc(b1-6)[Gal(b1-3)]GalNAc
# How it was run: as §1
# [30] = molecular target: Neu5Ac(a2-3)Gal(b1-4)[Fuc(a1-3)]GlcNAc(b1-3)Gal
# How it was run: as §1
# [31] = molecular target: Neu5Ac(a2-3)Gal(b1-4)[Fuc(a1-3)]GlcNAc(b1-3)Gal(b1-4)[Fuc(a1-3)]GlcNAc(b1-3)Gal(b1-4)[Fuc(a1-3)]GlcNAc
# How it was run: as §1
# [32] = molecular target: Neu5Ac(a2-6)Gal(b1-4)GlcNAc(b1-2)Man(a1-6)Man(b1-4)GlcNAc(b1-4)GlcNAc
# How it was run: as §1
# [33] = molecular target: Neu5Ac(a2-6)Gal(b1-4)GlcNAc(b1-3)[Neu5Ac(a2-6)Gal(b1-4)GlcNAc(b1-6)]GalNAc
# How it was run: as §1
# [34] = molecular target: Neu5Ac(a2-8)Neu5Ac(a2-3)Gal(b1-3)GalNAc(b1-4)[Neu5Ac(a2-8)Neu5Ac(a2-3)]Gal(b1-4)Glc
# How it was run: as §1
binder,measurement,setting,value
B1,glycan array binding signal (z-score),[1],-0.382
same,glycan array binding signal (z-score),[2],5.1
same,glycan array binding signal (z-score),[3],-0.345
same,glycan array binding signal (z-score),[4],4.5
same,glycan array binding signal (z-score),[5],-0.366
same,glycan array binding signal (z-score),[6],3.74
same,glycan array binding signal (z-score),Gal(a1-3)Gal(b1-4)GlcNAc,5.2
same,glycan array binding signal (z-score),[7],4.75
same,glycan array binding signal (z-score),Gal(a1-4)GlcNAc,5.91
same,glycan array binding signal (z-score),Gal(a1-6)Glc,6.63
same,glycan array binding signal (z-score),Gal(b1-3)Gal,1.3
same,glycan array binding signal (z-score),[8],-0.36
same,glycan array binding signal (z-score),[9],0.34
same,glycan array binding signal (z-score),[10],0.491
same,glycan array binding signal (z-score),[11],-0.148
same,glycan array binding signal (z-score),[12],-0.145
same,glycan array binding signal (z-score),[13],-0.288
same,glycan array binding signal (z-score),[14],0.073
same,glycan array binding signal (z-score),[15],-0.231
same,glycan array binding signal (z-score),[16],-0.023
same,glycan array binding signal (z-score),[17],-0.387
same,glycan array binding signal (z-score),Gal4S(b1-4)GlcNAc,-0.182
same,glycan array binding signal (z-score),Gal6S(b1-3)GlcNAc6S,5.95
same,glycan array binding signal (z-score),Gal6S(b1-4)Glc6S,4.93
same,glycan array binding signal (z-score),Gal6S(b1-4)GlcNAc6S,4.56
same,glycan array binding signal (z-score),[18],-0.336
same,glycan array binding signal (z-score),GalNAc(b1-3)GalNAc,-0.424
same,glycan array binding signal (z-score),[19],-0.393
same,glycan array binding signal (z-score),GlcA(b1-6)Gal,5.98
same,glycan array binding signal (z-score),[20],-0.413
same,glycan array binding signal (z-score),[21],-0.35
same,glycan array binding signal (z-score),[22],-0.368
same,glycan array binding signal (z-score),[23],-0.312
same,glycan array binding signal (z-score),[24],-0.39
same,glycan array binding signal (z-score),[25],-0.37
same,glycan array binding signal (z-score),[26],-0.383
same,glycan array binding signal (z-score),Man(a1-6)Man,-0.371
same,glycan array binding signal (z-score),[27],-0.409
same,glycan array binding signal (z-score),[28],-0.356
same,glycan array binding signal (z-score),[29],-0.248
same,glycan array binding signal (z-score),[30],-0.385
same,glycan array binding signal (z-score),[31],-0.375
same,glycan array binding signal (z-score),[32],-0.426
same,glycan array binding signal (z-score),[33],-0.246
same,glycan array binding signal (z-score),[34],-0.003
